Experimental data taken from PubChem BioAssay AID559 (PCMD, 2006).
About 100 (0.2%) of roughly 62,000 compounds were called active. This excerpt belongs to a sample that is enriched for actives. A number with no mark means an inactive call. Rule as the data show it: active = inhibition above about 20%; inactive = the rest.

Each molecule was assayed against DNA-directed RNA polymerase subunit beta (Escherichia coli (strain K12)) (UniProt P0A8V2) (assay: E. coli RNAP inhibitors, biochemical (AID 559;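 also: 0% = enzyme without compound and 100% = no enzyme blank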)). Settings: fluorescence transcription assay, stronger effect = higher value,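 tested at 10 µM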.
Sequence of DNA-directed RNA polymerase subunit beta (Escherichia coli (strain K12)) (P0A8V2 whole entry, looked up): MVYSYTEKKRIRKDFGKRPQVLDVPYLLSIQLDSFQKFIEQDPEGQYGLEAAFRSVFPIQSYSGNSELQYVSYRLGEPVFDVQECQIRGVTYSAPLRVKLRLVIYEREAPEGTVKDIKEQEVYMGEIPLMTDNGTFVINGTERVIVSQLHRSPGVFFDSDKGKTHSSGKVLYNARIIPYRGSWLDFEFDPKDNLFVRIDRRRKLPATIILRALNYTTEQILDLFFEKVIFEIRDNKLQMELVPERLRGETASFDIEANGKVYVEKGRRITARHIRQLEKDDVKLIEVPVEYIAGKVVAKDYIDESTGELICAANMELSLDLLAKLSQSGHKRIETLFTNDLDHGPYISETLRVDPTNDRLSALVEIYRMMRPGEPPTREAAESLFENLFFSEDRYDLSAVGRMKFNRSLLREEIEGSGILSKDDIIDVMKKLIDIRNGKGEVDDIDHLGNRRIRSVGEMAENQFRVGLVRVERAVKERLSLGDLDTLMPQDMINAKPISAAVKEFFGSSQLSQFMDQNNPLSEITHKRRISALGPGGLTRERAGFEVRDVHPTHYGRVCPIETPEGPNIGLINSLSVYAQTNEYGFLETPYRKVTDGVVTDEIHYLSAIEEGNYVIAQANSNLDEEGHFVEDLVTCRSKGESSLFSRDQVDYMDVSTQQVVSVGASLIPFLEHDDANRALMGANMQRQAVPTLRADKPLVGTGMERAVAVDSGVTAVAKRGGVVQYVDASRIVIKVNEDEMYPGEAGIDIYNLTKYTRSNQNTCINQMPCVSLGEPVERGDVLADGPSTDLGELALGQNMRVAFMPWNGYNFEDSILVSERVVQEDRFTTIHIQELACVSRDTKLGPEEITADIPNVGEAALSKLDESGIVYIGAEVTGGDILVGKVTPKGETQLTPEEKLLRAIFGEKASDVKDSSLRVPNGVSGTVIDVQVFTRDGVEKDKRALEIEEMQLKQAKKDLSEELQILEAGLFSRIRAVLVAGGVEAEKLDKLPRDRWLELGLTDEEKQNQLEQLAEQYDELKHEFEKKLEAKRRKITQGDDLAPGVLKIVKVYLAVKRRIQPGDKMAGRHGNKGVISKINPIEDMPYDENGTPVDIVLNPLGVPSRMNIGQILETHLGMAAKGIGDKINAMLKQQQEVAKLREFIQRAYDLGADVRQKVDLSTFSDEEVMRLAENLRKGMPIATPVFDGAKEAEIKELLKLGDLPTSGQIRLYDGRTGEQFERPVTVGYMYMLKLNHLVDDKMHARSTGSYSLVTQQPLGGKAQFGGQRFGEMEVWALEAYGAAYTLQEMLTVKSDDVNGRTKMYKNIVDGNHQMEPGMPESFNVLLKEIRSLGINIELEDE

Row | SMILES | inhibition
1 | COc1ccccc1C1/C(=C(/O)c2ccc(C)cc2)C(=O)C(=O)N1Cc1ccco1 (stereo not given) | 10.3%
2 | c1ccc(-n2ncc3c(N4CCCC4)ncnc32)cc1 | 10.9%
3 | O=CN1CCN(C2CC(=O)N(c3ccc4c(c3)OCO4)C2=O)CC1 (stereo not given) | -2.9%
4 | CC(=O)Oc1cccc(N2C(=O)C3CC=C(Cl)CC3C2=O)c1 (stereo not given) | 9.02%
5 | COc1ccc(OCC(=O)OCC(=O)Nc2ccc(S(=O)(=O)N3CCCCC3)cc2)cc1 | 6.57%
6 | Cc1cccc(C2c3c(n(C)c(=O)n(C)c3=O)N=C3c4ccccc4C(=O)C32)c1 (stereo not given) | 8.94%
7 | Cc1ccccc1CN1CCN(CC(=O)NCc2ccccn2)C1=O | -3.92%
8 | CCCS(=O)(=O)Nc1c(C(=O)O)[nH]c2ccccc12 | 8.57%
9 | Cc1cc(C)nc(NC2=NCC(=O)N2c2ccc(Cl)cc2)n1 | 9.3%
10 | Cc1nnc(SCC(=O)N2CCc3ccccc32)n1-c1ccccc1 | 5.59%
11 | COC(=O)c1ccc(NC(=O)CSc2nnc(CNc3ccc(OC)cc3)n2C)cc1 | 1.56%
12 | COCCNC(=O)CN1C(=O)CSc2ncccc21 | 2.28%
13 | CC(C)[C@H](NC(=O)Nc1ccc(S(N)(=O)=O)cc1)C(=O)O | 3.2%
14 | O=C(Nc1ccon1)c1sc2ccccc2c1Cl | -7.58%
15 | CN1CCN(CCCNC(=O)c2cc3c(=O)oc4ccccc4c3s2)CC1 | 7.32%
16 | Cc1ccc(C(=O)CSc2nc3ccccc3c(=O)n2N)o1 | 4.54%
17 | CCOC(=O)N1CCN(C(=O)c2ccc3nc4cc(Cl)ccc4c(=O)n3c2)CC1 | -20.1%
18 | O=C(CSc1nc2[nH]ncc2c(=O)n1-c1ccccc1)N1CCCc2ccccc21 | -2.19%
19 | O=C(Nc1cc(N2CCOCC2)ncn1)NC1(C(F)(F)F)Oc2ccc(Cl)cc2O1 (stereo not given) | 35.4% (active)
20 | CCS(=O)(=O)n1nc(-c2ccc(OC)cc2)nc1SC | 5.44%
21 | CCCOc1ccccc1-c1nc(SCCC(=O)O)n[nH]1 | 4.03%
22 | CCOc1ccc(NC(=O)CC2NCCNC2=O)cc1 (stereo not given) | 10.3%
23 | C=CCNC(=O)C1CC=CCC1C(=O)O (stereo not given) | -0.09%
24 | Cc1c(NC(=O)Nc2ccccc2Cl)sc(=S)n1C | 4.97%
25 | CC1=C(C)CC2C(=O)N(c3cccc4ccccc34)C(=O)C2C1 (stereo not given) | 5.39%
26 | Cc1ccc2c(c1)sc1ncc(NC(=O)c3ccccc3)c(=O)n12 | -11.4%
27 | CCCN1C(=O)C(NC(C)=O)c2cc(OC)ccc21 (stereo not given) | 8.13%
28 | O=C(Nc1ccccc1F)c1cc(S(=O)(=O)N2CCCCC2)cs1 | -4.61%

Row | SMILES | inhibition
29 | COC(=O)CCSc1nccn1Cc1ccccc1 | 2.17%
30 | CCOc1ccc(Cn2c(SCCCCC#N)nc3c2c(=O)n(C)c(=O)n3C)cc1OCC | 1.66%
31 | O=c1c2ccccc2oc2nc3n(c(=O)c12)CCCS3 | 4.21%
32 | Cc1nn(C)c(C)c1S(=O)(=O)N1CCc2ccccc21 | 27.2% (active)
33 | O=C(NCCc1ccccn1)c1ccc(COc2ccccc2)o1 | 5.1%
34 | COc1c(C)cccc1C(=O)Nc1cc(Cl)ccc1N1CCOCC1 | 5.92%
35 | CC1CC(C)CN(CC(=O)Nc2ccc(S(N)(=O)=O)cc2)C1 (stereo not given) | 4.05%
36 | CN1C(=O)c2ccc(NC(=O)c3c(F)c(F)c(F)c(F)c3F)cc2C1=O | 11.6%
37 | O=C(O)C1CC=CCC1C(=O)NCCc1ccccc1 (stereo not given) | -1.18%
38 | CC(=O)c1nc(N2C(=O)C3CC=C(C)CC3C2=O)sc1C (stereo not given) | 8.57%
39 | Cn1c(SCC(=O)Nc2cccc(O)c2)nnc1-c1ccc(S(=O)(=O)N2CCOCC2)cc1 | 0.17%
40 | COc1ccc(Br)cc1/C=N/n1c(C)nnc1C | 11.2%
41 | O=S(=O)(O)c1nc2ccccc2n1Cc1ccc(Cl)cc1Cl | 4.09%
42 | O=C1CC(c2ccccc2)C(=O)N1c1cccc(O)c1 (stereo not given) | 4.1%
43 | c1ccc(CCc2nc(-c3ccncc3)no2)cc1 | 8.17%
44 | O=C(Nc1cccc(Cl)c1)OCc1ccccn1 | 5.59%
45 | c1cnn(-c2cc(N3CCOCC3)ncn2)c1 | -13.1%
46 | CCc1c(C)c2c(C)[nH]nc2oc1=O | 6.94%
47 | O=C(O)C1OC(C(=O)O)C2C1C(F)(F)C2(F)F (stereo not given) | 3.61%
48 | Cc1cc(C)c(C(=O)CN2C(=O)CCC2=O)cc1C | 1.27%
49 | Cc1ccsc1C(=O)OCC(=O)c1cc2ccccc2o1 | 8.68%
50 | COc1ccc(CNC(=O)c2c(C)cc(=O)oc2C)cc1OC | 8.6%
51 | COc1ccc(-c2nc(CS(=O)CC(=O)NCc3cccnc3)c(C)o2)cc1OC (stereo not given) | -0.41%
52 | CC(=O)OCc1cc(=O)n(C)c(=O)n1C | -0.42%
53 | CC1(c2ccccc2Cl)NC(=O)N(CC(=O)NC(=O)NCc2ccco2)C1=O (stereo not given) | 3.56%
54 | Cc1cc(C(=O)COC(=O)CCCN2C(=O)c3ccccc3C2=O)c(C)n1C | 4.5%
55 | CCOC(=O)C1CCCN(C(=O)c2sc3nc(C)nc(N4CCOCC4)c3c2C)C1 (stereo not given) | 6.92%
